Assay results reported in PubChem BioAssay AID1159580 (chemical genetic matrix, 2015).
Several values for one entry are separate records, joined by “and”; a condition that tells them apart may be missing. Identical values can stand only once. Out of some 5,500 compounds screened, about 2,000 (36%) were called active. Roughly 18% stayed inconclusive and do not appear here. Cut-off read from the data, not from the text of the source: active = normalized growth mostly below about 0.91 (no sharp cut-off); inconclusive = no clear call, values can overlap the other calls; inactive = mostly above about 0.92. The list shows a part of the results.

Test: chemical genetic growth profiling, strain panel (AID 1159580);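 note: tested at 20 µM; growth read once vehicle control cultures reached saturation at 30 °C; 1 = growth at the plate median or of vehicle wells; lower values mean less growth of the strain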
Conditions: S. cerevisiae deletion strains, growth OD

Measured: normalized growth

CC1=NCCc2c1[nH]c1cc(O)ccc21
inactive: locus YAL013W, strain DEP1, hits give low values 0.99 | locus YAL021C, strain ccr4, hits give low values 0.923 | locus YAL026C, strain drs2, hits give low values 0.987 | locus YAL030W, strain snc1, hits give low values 0.984 | locus YBL061C, strain skt5, hits give low values 0.995 | locus YBR009C, strain hhf1, hits give low values 0.97 | locus YBR021W, strain FUR4, hits give low values 0.989 | locus YBR023C, strain chs3, hits give low values 0.994 | locus YBR171W, strain sec66, hits give low values 0.993 | locus YBR229C, strain ROT2, hits give low values 0.955 | locus YBR231C, strain swc5, hits give low values 1.02 | locus YBR279W, strain paf1, hits give low values 0.995 | locus YCL011C, strain gbp2, hits give low values 0.963 | locus YCL016C, strain dcc1, hits give low values 0.967 | locus YCL029C, strain bik1, hits give low values 0.994 | locus YCL069W, strain vba3, hits give low values 0.976 | locus YCR088W, strain abp1, hits give low values 0.99 | locus YDL005C, strain med2, hits give low values 0.995 | locus YDL035C, strain GPR1, hits give low values 0.992 | locus YDL040C, strain nat1, hits give low values 0.993 | locus YDL074C, strain BRE1, hits give low values 0.997 | locus YDL101C, strain DUN1, hits give low values 0.978 | locus YDL134C, strain PPH21, hits give low values 0.988 | locus YDL185W, strain tfp1, hits give low values 0.993 | locus YDL192W, strain arf1, hits give low values 0.992 | locus YDR001C, strain nth1, hits give low values 0.971 | locus YDR069C, strain doa4, hits give low values 0.986 | locus YDR101C, strain arx1, hits give low values 0.997 | locus YDR137W, strain rgp1, hits give low values 0.98 | locus YDR150W, strain NUM1, hits give low values 0.972 | locus YDR159W, strain sac3, hits give low values 1.02 | locus YDR162C, strain NBP2, hits give low values 0.99 | locus YDR195W, strain ref2 0.953 | locus YDR297W, strain sur2, hits give low values 0.996 | locus YDR318W, strain mcm21, hits give low values 0.994 | locus YDR334W, strain swr1, hits give low values 0.97 | locus YDR335W, strain msn5, hits give low values 0.986 | locus YDR388W, hits give low values 1 | locus YDR392W, strain spt3, hits give low values 0.93 | locus YDR502C, strain sam2, hits give low values 0.984 | locus YEL003W, strain gim4, hits give low values 0.994 | locus YEL037C, strain rad23, hits give low values 0.978 | locus YEL061C, strain CIN8 (second series), hits give low values 0.985 | locus YEL061C, strain CIN8, hits give low values 0.988 | locus YER015W, strain faa2, hits give low values 0.975 | locus YER016W, strain bim1, hits give low values 0.993 | locus YER110C, hits give low values 0.974 | locus YER111C, strain swi4, hits give low values 0.995 | locus YER155C, strain BEM2 (second series), hits give low values 1.03 | locus YER155C, strain BEM2, hits give low values 1.01 | locus YER167W, strain BCK2, hits give low values 1 | locus YFR010W, strain ubp6, hits give low values 0.983 | locus YGL078C, strain dbp3, hits give low values 0.991 | locus YGL086W, strain mad1, hits give low values 0.987 | locus YGL167C, strain pmr1, hits give low values 0.976 | locus YGL173C, strain kem1, hits give low values 0.991 | locus YGL227W, strain vid30, hits give low values 0.99 | locus YGL240W, strain doc1, hits give low values 1 | locus YGL248W, strain PDE1, hits give low values 0.99 | locus YGL253W, strain hxk2, hits give low values 0.985 | locus YGR078C, strain PAC10, hits give low values 1.01 | locus YGR135W, strain pre9, hits give low values 0.992 | locus YGR229C, strain SMI1, hits give low values 1.01 | locus YGR252W, strain gcn5, hits give low values 0.932 | locus YHR013C, strain ard1, hits give low values 0.95 | locus YHR027C, strain rpn1, hits give low values 0.966 | locus YHR030C, strain SLT2, hits give low values 0.995 and 1.01 | locus YHR079C, strain IRE1 (second series), hits give low values 0.995 | locus YHR079C, strain IRE1, hits give low values 1.01 | locus YHR094C, strain hxt1, hits give low values 0.99 | locus YHR129C, strain ARP1, hits give low values 1 | locus YHR142W, strain chs7, hits give low values 0.968 | locus YHR200W, strain rpn10, hits give low values 0.991 | locus YIL066C, strain RNR3, hits give low values 0.975 | locus YIL073C, strain SPO22, hits give low values 0.992 | locus YIL125W, strain kgd1, hits give low values 0.988 | locus YIR030C, strain dcg1, hits give low values 0.985 | locus YJL092W, strain hpr5, hits give low values 0.965 | locus YJL095W, strain BCK1 (second series), hits give low values 0.983 | locus YJL095W, strain BCK1, hits give low values 1.05 and 1.01 | locus YJL115W, strain asf1, hits give low values 0.956 | locus YJL129C, strain trk1, hits give low values 1.01 | locus YJL134W, strain LCB3, hits give low values 0.986 | locus YJL154C, strain vps35, hits give low values 0.977 | locus YJL164C, strain tpk1, hits give low values 0.95 | locus YJL166W, strain qcr8, hits give low values 1.01 | locus YJL168C, strain set2, hits give low values 0.999 | locus YJL187C, strain SWE1 (second series), hits give low values 0.991 | locus YJL187C, strain SWE1, hits give low values 0.989 | locus YJR043C, strain POL32, hits give low values 1.01 | locus YJR066W, strain TOR1, hits give low values 0.934
